Assay outcomes as filed in PubChem BioAssay.
MITF inh – blocks human microphthalmia-associated transcription factor; O75030; 650,000 tested, 0.91% active; AlphaScreen MITF homodimerization, bead proximity signal; inhibition, % at 2.6 µM; in the data active means inhibition above about 50%;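 further: 0% = vehicle wells with protein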
TEAD-YAP block – TEAD-YAP interaction inhibition; HEK-TIYL cells, TEAD-Gal4/YAP UAS-luciferase luminescence; inhibition, % at 9.12 µM; AID 1259422; 640,000 tested, 1.4% active; in the data active means inhibition above about 32%;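 further: 0% = median of test compound wells and 100% = reference inhibitor wells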
FBW7 activator – activators of human E3 ligase FBW7. Q969H0. AlphaScreen FBW7–phospho-cyclin E peptide binding, activator screen. normalized activity (activation), % at 26.1 µM. 650,000 tested, 0.13% active; in the data active means normalized activity above about 1.9%;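 further: purified mutant Fbw7 with reduced substrate affinity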
Target sequence (Q969H0 whole entry, looked up): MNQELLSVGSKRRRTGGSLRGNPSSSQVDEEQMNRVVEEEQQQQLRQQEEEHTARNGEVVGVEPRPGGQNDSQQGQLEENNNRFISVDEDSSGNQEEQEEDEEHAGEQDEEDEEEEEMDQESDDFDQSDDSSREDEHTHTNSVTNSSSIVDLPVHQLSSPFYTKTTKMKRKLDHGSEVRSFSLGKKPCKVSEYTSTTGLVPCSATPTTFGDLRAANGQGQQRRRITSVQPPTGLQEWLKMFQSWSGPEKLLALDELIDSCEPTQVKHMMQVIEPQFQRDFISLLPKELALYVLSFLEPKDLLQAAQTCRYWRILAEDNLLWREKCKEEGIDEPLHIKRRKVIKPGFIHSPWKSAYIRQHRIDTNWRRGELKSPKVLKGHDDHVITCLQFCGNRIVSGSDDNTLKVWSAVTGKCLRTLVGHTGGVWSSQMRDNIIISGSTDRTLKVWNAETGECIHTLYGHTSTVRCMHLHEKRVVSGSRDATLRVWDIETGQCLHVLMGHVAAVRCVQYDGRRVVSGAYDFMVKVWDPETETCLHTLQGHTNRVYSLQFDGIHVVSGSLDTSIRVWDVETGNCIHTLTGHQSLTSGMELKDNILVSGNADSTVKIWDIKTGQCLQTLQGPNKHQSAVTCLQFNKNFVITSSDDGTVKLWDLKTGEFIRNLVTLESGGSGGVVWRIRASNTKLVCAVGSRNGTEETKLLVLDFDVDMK
GPR151 ag – activators of human GPR151. AID 1508602. 650,000 tested, 1% active. PathHunter beta-arrestin GPR151 cells, luminescence. activation, % at 11.2 µM; in the data active means activation above about 4.9%;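 further: 0% = median of compound wells and 100% = cells with positive control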
* hit, by the source's call. Shown are actives, neighbours in structure and some others; about 3.5% of the full set was active somewhere.

SMILES	MITF inh	TEAD-YAP block	FBW7 activator	GPR151 ag
COc1cc2ccccc2cc1C(=O)Nc1nc2c(s1)CCCC2	-9	-70	0	-1
Oc1ccc(Br)cc1/C=N/Nc1ncnc2nc[nH]c12	75*	72*	0	-2
CC(C)[C@H](O)C(=O)N1CCN(c2ccc3[nH]ncc3c2)CC1	24	0	0	-1
CN1CCN(C(CNS(=O)(=O)c2cccc(F)c2)c2ccc3c(c2)CCN3C)CC1 (stereo not given)	59*	7	0	1
Cc1nn2c(C(F)(F)F)cc(-c3ccc(Cl)cc3)nc2c1C(=O)Nc1ccc(OC(F)(F)F)cc1	-1	4	0	0
c1ccc(-c2cnc3ccc(NCc4ccc5c(c4)OCO5)nn23)cc1	2	4	0	0
Oc1c(C(c2ccc(Cl)cc2)N2CCCCC2)ccc2cccnc12 (stereo not given)	3	71*	-2	-1
N#Cc1ccc(OCC(=O)Nc2ccc(S(=O)(=O)N3CCCCC3)cc2)cc1	17	3	0	-1
O=C(NN1C(=O)c2ccccc2NC12CCCC2)c1ccc(Br)cc1	23	-23	0	2
Nc1cccc(-c2nc(NCc3cccnc3)c3[nH]cnc3n2)c1	22	-11	0	3
CCOC(=O)/C(C(N)=O)=C(\O)C(=O)/C=C(\O)c1ccc(C)cc1	0	-5	0	1
CC(C)(C)c1ccccc1OCCCCn1ccnc1	7	-4	0	0
Cc1ccc(-n2ncc3c(N4CCCCC4)ncnc32)cc1C	10	73*	0	-4
CCOc1ccc(/C=C/C(=O)Nc2ccccc2)cc1	2	51*	0	-9
CCN=c1scc(-c2ccccc2)n1/N=C/c1ccccn1	1	55*	-1	-2
CC(=O)CC1OC(=O)C(Oc2ccccc2)=C1Br (stereo not given)	1	-1	0	0
Cn1c(=O)cc(N2CCCCC2)n(Cc2ccccc2)c1=O	-7	3	0	1
COc1cccc(N2C(=O)C(O)=C(C(C)=O)C2c2ccc(F)cc2)c1 (stereo not given)	-11	-2	0	-1
Cc1sc2nc3c4ccccc4c(NCCCN(C)C)nn3c(=O)c2c1C	-12	-17	0	2
O=C(CCC1CCCC1)N1CCN(C(=O)c2cccc(F)c2)CC1	-12	-10	0	-1
COc1cc(C(=O)O)c(-n2c(C)ccc2C)cc1OC	72*	0	-1	-1
O=C(NCc1ccncc1)C1c2ccccc2Oc2ccccc21	-7	-6	0	-1
Cn1c(Nc2nc(NC3CC3)c3ncn(-c4ccsc4)c3n2)nc2ccccc21	9	59*	0	-1
O=C(c1cc2c(s1)CCC2)N1CCC(c2ccncc2)CC1	17	33*	0	-1
CCCCC(=O)NC1(C(F)(F)F)C(=O)N(c2ccc(C)cc2)C(C)=C1C(C)=O (stereo not given)	-15	5	0	1
SMILES	MITF inh	TEAD-YAP block	FBW7 activator	GPR151 ag
CSc1cccc(C(=O)Nc2nc3c(s2)CCCC3)c1	5	-75	0	0
CCC(Nc1ccc(Br)cc1)C(=O)N/N=C/c1cc([N+](=O)[O-])ccc1O (stereo not given)	19	43*	0	2
CCOc1ccccc1OCC(=O)N/N=C/c1ccc(O)c([N+](=O)[O-])c1	0	55*	0	0
O=c1c(-c2ccc(Br)cc2)coc2cc(O)cc(O)c12	13	-19	1	0
Cc1ncsc1CCOC(=O)c1ccc(Cl)cc1Cl	-23	-20	1	0
COc1ccc(/C=C/C(=O)Nc2ccccc2C(=O)O)cc1OC	1	84*	0	-11
COC(=O)C1=C(C)NC2=C(C(=O)CC(c3ccccc3)C2)C1c1cc(OC)ccc1OC (stereo not given)	3	33*	0	2
CC(C)(C)c1ccc(NC(=O)c2cnc3ccccn23)cc1	21	55*	1	-1
O=C1CCCN1CCCNc1nc(Nc2nccc3ccccc23)nc2c1ncn2-c1ccsc1	-1	59*	0	2
O=C(Nc1ccc2c(c1)CCC2)c1ccc2c(c1)OCO2	15	59*	0	-6
Cn1nccc1Nc1nc(C(=O)NCc2ccccc2)cs1	5	-3	0	-1
Cc1cccc(NC(c2ccccc2F)c2ccc3cccnc3c2O)n1 (stereo not given)	6	24	0	-1
CCC(=O)Nc1sc2c(c1-c1nc3ccccc3s1)CCN(CC)C2	6	54*	0	2
Oc1cccc2ccc(/C=C/c3cc4c(cc3Cl)OCO4)nc12	0	68*	0	-7
Cc1ccc(C(=O)C2C(c3cccs3)C(C#N)(C#N)C3C=Cc4ccccc4N23)cc1 (stereo not given)	-17	43*	0	1
Cc1cc2nc3c(=O)[nH]c(=O)[nH]c3nc2c([N+](=O)[O-])c1N	68*	2	-1	1
COc1ccc(C)cc1S(=O)(=O)NC1CCCCCC1	-3	7	0	-1
COc1ccccc1N1CCN(C(=S)NCCN2CCOCC2)CC1	8	66*	0	-1
O=c1c2c(nc3cc(-c4ccco4)[nH]n13)CCS2	89*	-29	0	-2
Cc1cc(/C=C2\Sc3ccccc3N2C)cc(C)[n+]1CCCN1CCOCC1	1	41*	0	0
Nc1ccc(-c2nc3cc(N)ccc3s2)cc1	5	47*	2	-5
COc1ccc(-c2cnc3ccc(NC4CCOCC4)nn23)cc1OC	-9	2	0	1
O=C(NCc1ccc(F)cc1)c1cnc(N2CCN(c3ccccn3)CC2)c2ccccc12	1	8	0	-1
COc1ccc(C(=O)NC2CCSC2=O)cc1[N+](=O)[O-] (stereo not given)	21	-6	2.0*	-1
CCOC(=O)C1CCCn2c1nc1cc(-c3ccc(OC)cc3)sc1c2=O (stereo not given)	16	52*	1	-6
O=C(NCc1cccnc1)/C(=C\c1cccc(Oc2ccccc2)c1)S(=O)(=O)c1ccccc1	10	82*	0	-3
CC(C)CCn1c(=N)c(C#N)cc2c(=O)n3ccccc3nc21	-11	-8	0	0
CCOC(=O)c1[nH]c(C)c(C(=O)Nc2ccccc2F)c1C	13	30	1	-2
